# FMDV inh: foot and mouth disease virus antiviral activity; FMDV antiviral cell-based qHTS; Potency, µM (doses to about 57.9 µM), inactives show at the top dose activity change, negative = inhibition, most hits filed as inhibitors; 1.2% of 410,000 active; AID 1159524; calls by dose curve; tested in HEK293T cells; further: read-out not given here; potency means the concentration at half of the fitted maximal effect; nearly all actives have a fitted effect of over 45% in size
# LASV entry inh: Lassa virus entry inhibition | Lassa virus pseudotype entry inhibition, cell reporter | Potency, µM (doses to about 37.9 µM), inactives show at the top dose activity change, negative = inhibition, usual class: inhibitors | 1.2% of 300,000 active | AID 540256; calls by dose curve; tested in HEK293 cells; further: potency means the concentration at half of the fitted maximal effect; nearly all actives have a fitted effect of over 50% in size
# Marburg entry inh: blocks Marburg virus binding to or entry into cells; 1.8% of 300,000 active; Marburg virus pseudotyped entry inhibition, cell reporter; Potency, µM (doses to about 37.8 µM), without a hit: at the highest dose activity change, negative = inhibition, usual class: inhibitors; calls by dose curve; tested in HEK293 cells; further: potency means the concentration at half of the fitted maximal effect
# HCV inhibitor: blocks hepatitis C virus; Huh7.5.1 HCVcc-Cre infection, luciferase reporter, 44 h; AID 651820; Potency, µM (series often up to 41.8 µM), for the others: at the highest dose activity change, negative = inhibition, actives largely listed as inhibitors; 3.4% of 340,000 active; active means well fitted inhibition curve with a large enough effect; inconclusive means small, poorly fitted or top-dose-only effect, or another doubt; inactive means no such curve, though single readings can be large or run the other way; further: potency means the concentration at half of the fitted maximal effect
#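 Luciferase read-out (15 sec integration) after a 15 min room-temperature substrate step quantifies HCVcc-Cre infection. Cells, 1,000 per well, had compound added 4 h post-plating, then virus at ~0.5 moi, and were cultured 44 h.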
# HCMV antiviral: inhibitors of human cytomegalovirus; HFF cells, HCMV-luciferase reporter, 72 h; active compounds read low; AID 1259415; activity change, negative = inhibition, % at 57.5 µM; 4.5% of 410,000 active; in the data active means activity change below about -60%; inconclusive means no clear call, values can overlap the other calls; inactive means above about -39%
#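 HFF cells seeded 16 h at 37C, treated with compounds, infected with luciferase-reporter HCMV at MOI 1 PFU/cell; luciferase read at 72 h post infection, normalized to buffer-only and Salinomycin controls.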
# The depositor's hits bear a star; ? = inconclusive; . = no result shown; + = active, no number; [ ] = another dose, or the depositor's remark. Rows were chosen to be rich in hits. Some 7.9% of all compounds tested hit in one or more screens of this group. On the % scale 0 is the no-effect control and ±100 the full control effect.
SMILES,FMDV inh,LASV entry inh,Marburg entry inh,HCV inhibitor,HCMV antiviral
COC(=O)c1[nH]c2cc(OC)ccc2c1NC(=O)CCN1CCN(c2cccc(C)c2C)CC1,39.8µM*,?,?,6.31µM*,7.8
O=C(CCCn1c(=S)[nH]c2ccccc2c1=O)N1CCN(c2cccc(Cl)c2)CC1,-25.0%,-7.5%,-24.6%,-24.8%,?
CC(NC(=O)CSc1nc2sc3c(c2c(=O)n1-c1ccccc1)CCCC3)c1ccccc1 (stereo unspecified),.,?,?,0.8%,-80.7*
COc1cccc(/C=N/n2c(-c3ccco3)nc3ccccc3c2=O)c1,?,-17.1%,4.9%,?,-64.4*
O=C(NCCCSc1ccccc1)c1cc(Cl)ccc1O,-3.0%,.,.,?,-84.3*
Cc1cc(Br)ccc1OCCOCCN1CCCC1,-18.8%,.,.,?,6.8
COc1ccc(OC)c(C(=O)COC(=O)COc2ccccc2)c1,?,-8.9%,-24.3%,1.8%,36.7
CCOc1ccc(N(C)S(=O)(=O)c2ccc(-c3cc(C)no3)s2)cc1,?,.,.,10µM*,-31.1
Cc1noc(C)c1COc1ccccc1C(=O)NC(C)c1ccc(Cl)cc1 (stereo unspecified),?,.,.,?,-12.7
Cc1ccc(CNC(=O)CCCCCn2c(=O)c3sccc3n(CC(=O)N3CCCCC3C)c2=O)cc1 (stereo unspecified),-18.3%,-22.9%[46.1 µM],-12.5%[46.1 µM],.,-2.5
CCOc1ccccc1NC(=O)c1cccc(NC(=O)c2ccco2)c1,?,?,?,3.16µM*,?
COc1ccc(-n2nnnc2SC(C)C(=O)NC2CCCC2)cc1 (stereo unspecified),-8.4%,.,.,-20.6%,-17.9
COC(=O)c1[nH]c2cc(OC)ccc2c1NC(=O)CCN1CCN(c2ccccc2)CC1,-10.6%,-3.3%,-12.8%,-12.1%,-3.0
O=C(NCCc1c[nH]c2ccccc12)C(=O)NCC(c1cccnc1)N1CCN(c2ccccc2)CC1 (stereo unspecified),?,?,-54.7%,10µM*,?
Cc1cc(C)cc(N2CC(O)=C(c3nc4ccccc4c(=O)[nH]3)C2=N)c1,4.7%,-17.4%,?,22.4µM*,-10.4
COc1ccc(C)cc1NC(=O)CNc1ccccc1CN(C)C1CCCCC1,?,-21.2%[46.1 µM],4.47µM*,-3.2%,-18.1
CC(=O)c1cn(Cc2ccccc2F)c2ccccc12,?,.,.,?,-79.2*
Cc1ccc(NC(=O)CSc2nc3ccccc3c(=O)n2CCCN2CCCCC2)cc1Cl,-24.7%,?,?,2µM*,-96.7*
Nc1ccc2oc(-c3cccc(Br)c3)nc2c1,12.1%,?,-12.0%,?,.
Cc1[nH]c2ccccc2c1/C=C/c1nc2ccccc2c(=O)n1CCO,-7.0%,11.2µM*,?,?,3.9
CCOC(=O)c1cccc(NC(=O)c2ccc(NC(=O)c3ccco3)cc2)c1,?,.,.,?,-64.4*
CCOC(=O)[C@@H]1[C@H]2COc3ccc(Br)cc3[C@@H]2N2C(=O)N(c3ccc(Br)cc3)C(=O)[C@]12C,-25.9%,.,.,-3.5%,1.0
CCC(C)C(NC(=O)CCCNC(=O)CCC(=O)OC1O[C@H]2OC3(C)CC[C@H]4[C@H](C)CCC(C1C)C24OO3)C(=O)O (stereo partly specified),.,.,.,.,-19.0
O=C(NCCCCCCNC(=O)c1ccccc1O)c1ccccc1O,?,20.0%,?,10µM*,-78.5*
COc1ccc(NC(=S)N(CCCN2CCOCC2)Cc2cn(C)c3ccccc23)cc1OC,15.6%,?,?,?,-87.4*
SMILES,FMDV inh,LASV entry inh,Marburg entry inh,HCV inhibitor,HCMV antiviral
O=C(O)C(C(=O)/C=C/c1ccco1)=C1SCCS1,10.3%,2.5%,3.2%,19.6%,?
CC(=O)NC1C(OC2OC(CC(O)C3OC([N+]4=CCC(=O)NC4=O)C(O)C3O)C(O)C(O)C2NC(=O)/C=C/CCCCCCCCC(C)C)OC(CO)C(O)C1O (stereo unspecified),-18.9%[39.8 µM],.,.,.,.
Cc1ccc(OCC(=O)Nc2ccc(S(=O)(=O)NC3=NCCCCC3)cc2)cc1,-18.5%,.,.,.,-12.1
CCNC(=O)C[C@@H]1CC[C@H]2[C@@H](COC[C@H](O)CN2C(=O)C2CC2)O1,-5.6%,.,.,.,-12.1
CCCCCCc1cc2cc(C(=O)Nc3ccc(OC)cc3)c(=O)oc2cc1O,?,-0.6%,?,?,-61.1*
COc1ccc(Cl)cc1NC(=O)CNc1ccccc1CN(C)C1CCCCC1,?,?,2.51µM*,-28.3%,3.3
COc1ccc(CCNC(=O)C23CCC(C)(C(=O)O2)C3(C)C)cc1OC (stereo unspecified),-0.6%,.,.,13.2%,16.2
COC(=O)c1c(C)oc2ccc(N(C(=O)c3ccncc3)S(=O)(=O)c3ccc(C)cc3C)cc12,?,?,5.62µM*,1.58µM*,-92.4*
CC(C)CN(C(=O)COC(=O)C12CC3CC(CC(C3)C1)C2)c1c(N)n(Cc2ccccc2)c(=O)[nH]c1=O,-18.4%,4.0%,-1.3%[46.1 µM],15.8µM*,-84.1*
CSCc1ccc(C(=O)N2CCCC(Nc3ccc(F)cc3)C2)o1 (stereo unspecified),-24.7%,-2.3%[46.1 µM],-3.9%[46.1 µM],3.5%,16.2
CC(C)NC(=S)N=Nc1c(O)[nH]c2ccc([N+](=O)[O-])cc12,?,?,-23.2%[46.1 µM],1.12µM*,?
CCC(C)NC(=O)CSc1ccc(S(=O)(=O)N(C)C2CCCCC2)cn1 (stereo unspecified),-28.9%,3.98µM*,?,?,-4.8
CCCCCCc1cc2cc(/C(N)=N/NC(=O)c3ccncc3)c(=O)oc2cc1O,-21.4%,.,.,?,10.0
CC(C)OCCCNC(=O)CSc1c2c(nc3ccc(Cl)cc13)CCCC2,?,-13.4%[46.1 µM],-18.8%[46.1 µM],.,32.3
COc1ccc(CCNC(=O)C2(C)CCC(=O)N2CCC(C)C)cc1OC (stereo unspecified),-5.5%,.,.,-2.5%,-99.9*
O=P(O)(O)CN1CCNCCN(CP(=O)(O)O)CCNCC1,-1.3%,-15.6%,?,?,-61.3*
O=C(NCc1ccccc1)c1cccn1-c1nnc(N2CCCC2)s1,2.0%,4.3%[46.1 µM],.,.,0.0
O=Cc1cn(Cc2ccccc2F)c2ccccc12,-7.8%,?,?,15.2%,-91.5*
COc1cccc2cc(C(=O)Nc3ccc(CC(=O)O)cc3)c(=O)oc12,?,?,10µM*,.,-72.4*
COc1cc(=O)n2c(c1C(=O)NCc1ccco1)CCN(Cc1ccc3ccccc3c1)CC2,-11.7%,.,.,.,.
C=Cn1cc[n+](CC(=O)c2ccc(C)cc2)c1,-7.1%,4.5%,?,4.8%,-68.4*
COc1ccc(OC)c(Nc2nc(-c3cccs3)cs2)c1,.,8.3%,-0.6%,14.1µM*,66.6
CC(C)C(C)NC(=O)CSc1nc2scc(-c3ccco3)c2c(=O)n1-c1ccccc1 (stereo unspecified),0.0%,-12.8%,-37.5%,8.2%,-63.5*
N#Cc1ccc(C(=O)Nc2cc(S(=O)(=O)Nc3ccc(Cl)cc3)ccc2N2CCCCC2)cc1,50.2%,?,?,?,?
CNC(=O)N(O)C1N(NC(=O)Nc2ccccc2)C(=S)SC1(C)C (stereo unspecified),-6.5%,7.2%,?,?,0.8

# From PubChem BioAssay
